High-throughput results: PubChem, National Center for Advancing Translational Sciences (NCATS)
BRCT inh green – qHTS Assay for Inhibitors of BRCT-Phosphoprotein Interaction (Green Fluorophore) | Potency, µM (top dose mostly 76.9 µM), without a hit: at the highest dose activity change, negative = inhibition, actives largely listed as inhibitors | Breast cancer type 1 susceptibility protein (Homo sapiens), P38398 | BRCA1 BRCT-phosphopeptide binding, green fluorescence polarization | hit rate 0.05% among 75,000 | AID 875, 2007;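 also: potency is read from the fitted curve at half-maximal effect; plate controls were peptide without protein for full effect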
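Fluorescence polarization: His-tagged BRCT (~35 kDa BRCA1 C-terminus, 250 nM) bound to 100 nM fluorescein-labeled phosphorylated 10-aa BACH1 peptide, pH 7.3 phosphate buffer with DTT and Tween 20. Compounds incubated 12 min at room temperature; inhibition read as lowered polarization.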
BRCT inh red – qHTS Assay for Inhibitors of BRCT-Phosphoprotein Interaction (Red Fluorophore); BRCT-phosphopeptide binding, red fluorescence polarization; Potency, µM (series often up to 76.9 µM), for inactives: at the top dose activity change, negative = inhibition, usual class: inhibitors; hit rate 0.03% among 75,000; also: % is scaled to controls: 0 for no effect and ±100 for the full control effect
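Fluorescence polarization: 100 nM His-tagged BRCA1 BRCT with 100 nM TAMRA-labelled phospho-BACH1 decapeptide, phosphate buffer pH 7.3 with 150 mM NaCl, DTT, 0.01% Tween 20; 12 min RT. Binding inhibition seen as FP decrease.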
15-hLO inh – qHTS Assay for Inhibitors of 15-hLO (15-human lipoxygenase). Polyunsaturated fatty acid lipoxygenase ALOX15 (Homo sapiens), P16050. purified 15hLO-1, xylenol orange hydroperoxide absorbance. Potency, µM (top dose mostly 57.1 µM), for inactives: at the top dose activity change, negative = inhibition, most hits filed as inhibitors. hit rate 1.4% among 74,000; also: potency is read from the fitted curve at half-maximal effect; % is scaled to controls: 0 for no effect and ±100 for the full control effect; nearly all actives have a fitted effect of over 55% in size
Target sequence (P16050 whole entry, looked up): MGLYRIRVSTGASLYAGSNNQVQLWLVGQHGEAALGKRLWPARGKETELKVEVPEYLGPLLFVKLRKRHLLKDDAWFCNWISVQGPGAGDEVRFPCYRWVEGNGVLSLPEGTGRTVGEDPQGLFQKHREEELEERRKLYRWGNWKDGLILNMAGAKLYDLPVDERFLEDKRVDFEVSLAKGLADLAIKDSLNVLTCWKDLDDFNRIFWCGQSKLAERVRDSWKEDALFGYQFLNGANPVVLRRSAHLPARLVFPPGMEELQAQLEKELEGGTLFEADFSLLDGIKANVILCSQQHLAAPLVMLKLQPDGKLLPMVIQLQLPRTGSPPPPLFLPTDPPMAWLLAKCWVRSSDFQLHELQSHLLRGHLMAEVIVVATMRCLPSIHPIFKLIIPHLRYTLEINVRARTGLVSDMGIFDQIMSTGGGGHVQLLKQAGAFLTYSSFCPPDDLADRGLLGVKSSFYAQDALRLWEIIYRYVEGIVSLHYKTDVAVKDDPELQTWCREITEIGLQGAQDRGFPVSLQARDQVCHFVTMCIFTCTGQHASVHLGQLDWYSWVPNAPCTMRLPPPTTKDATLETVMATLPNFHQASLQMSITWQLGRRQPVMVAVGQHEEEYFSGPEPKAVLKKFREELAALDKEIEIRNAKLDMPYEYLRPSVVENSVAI
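Quantitative HTS in 25 mM Hepes pH 7.5 containing 0.01% Triton X-100: human 15hLO-1 at 40 nM, arachidonic acid at 50 uM, 6 min turnover. Product quantified via ferrous oxidation/xylenol orange, 573:405 nm absorbance ratio.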
ERK AVP block – qHTS Assay for Inhibitors of the ERK Signaling Pathway using a Homogeneous Screening Assay; HEK293-V1b, vasopressin-stimulated pERK AlphaScreen; Potency, µM (series often up to 57.5 µM), for inactives: at the top dose activity, negative = inhibition, hits mostly inhibitors; hit rate 0.99% among 72,000; also: potency is read from the fitted curve at half-maximal effect; % is scaled to controls: 0 for no effect and ±100 for the full control effect; nearly all actives have a fitted effect of over 55% in size
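HEK293 cells stably expressing V1b receptor, preincubated 30 min at 37 °C with compound, then stimulated 5 min with 25 nM vasopressin. Phospho-ERK by AlphaScreen SureFire after 5 h RT; normalized to DMSO and vasopressin; AC50 by Hill fit.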
DNA Pol III inh – qHTS Assay for Inhibitors of DNA Polymerase III Holoenzyme System; Potency, µM (highest dose often 57.1 µM), for inactives: top-dose activity change, negative = inhibition; hit rate 0.25% among 71,000; reconstituted DNA polymerase III holoenzyme replication, biochemical; also: potency is read from the fitted curve at half-maximal effect; % is scaled to controls: 0 for no effect and ±100 for the full control effect
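Reconstituted *E. coli* holoenzyme (0.35 nM Pol III, 1 nM beta, 154 nM SSB, 2 nM primase) was preincubated with compound for 15 min at RT. Synthesis on 1.4 nM ssM13Gori ran 35 min, then was stopped with PicoGreen/EDTA and read as dsDNA fluorescence.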
YjeE inh – qHTS Assay for Inhibitors of YjeE | purified YjeE enzyme, qHTS inhibition assay | Potency, µM | hit rate 0.05% among 71,000
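Purified YjeE (10 uM) with BODIPY Texas Red-labeled ADP probe (2 uM); compounds pin-transferred, 15 min at room temperature. Binding inhibition read as decreased fluorescence polarization; ADP titration as control.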
* = called active by the depositor; [ ] = remark or other dose. Hits are enriched below; roughly 2.4% of the tested compounds scored in any of these assays. Calls follow the shape of the dose curve; as a rule, active = well fitted curve in the direction sought with a large enough effect; inconclusive = small, poorly fitted or top-dose-only effect, or another doubt; inactive = no such curve, though single readings can be large; an effect the other way counts as inactive or inconclusive.

Screening O=C(C1CCCN1S(=O)(=O)c1cccc2cccnc12)N1CCc2ccccc21 (centres undefined) returned BRCT inh green 0.0%, BRCT inh red -0.2%, 15-hLO inh -2.4%, ERK AVP block 3.9%, DNA Pol III inh -1.6% and YjeE inh inactive.
N#C/C(=C\c1ccc[nH]1)Sc1nc2ccccc2s1 was read as BRCT inh green 10.3%, BRCT inh red 1.2%, 15-hLO inh 15.8µM*, ERK AVP block inconclusive, DNA Pol III inh -0.6% and YjeE inh inactive.
Cc1cc(N)c2cc(NC(=O)Nc3ccc4nc(C)cc(N)c4c3)ccc2n1 was read as BRCT inh green 9.5%[15.4 µM], BRCT inh red 0.4%[15.4 µM], 15-hLO inh 127.2%[11.4 µM], ERK AVP block -11.7%[11.5 µM], DNA Pol III inh 3.98µM* and YjeE inh inactive.
`CCOC(=O)c1c(C)[nH]c(C=Nc2ccccc2)c1O` gave BRCT inh green -3.9%, BRCT inh red -3.3%, 15-hLO inh 5.01µM*, ERK AVP block -5.5%, DNA Pol III inh 1.4% and YjeE inh inactive.
For CC(=O)C[C@H](O)[C@@H](NC(=O)OC(C)(C)C)C(C)C the results were BRCT inh green 1.6%[15.4 µM], BRCT inh red 3.0%[15.4 µM], 15-hLO inh 5.6%[11.4 µM] and ERK AVP block 11.4%[11.5 µM].
For O=c1cc(-c2ccccc2)c2ccc(O)c(CN3CCCCC3)c2o1 the results were BRCT inh green 1.2%, BRCT inh red -1.0%, 15-hLO inh -5.4%, ERK AVP block -23.2%, DNA Pol III inh -2.9% and YjeE inh inactive.
For CC(C)c1nnc(NC(=O)CCC(=O)Nc2ccc(F)cc2)s1 the results were BRCT inh green -0.4%, BRCT inh red 0.1%, 15-hLO inh -15.8%, ERK AVP block 19.5%, DNA Pol III inh -12.0% and YjeE inh inactive.
For COCCn1c(SCc2csc(-c3ccccc3)n2)nc2ccccc21 the results were BRCT inh green 1.1%, BRCT inh red -1.5%, 15-hLO inh -4.8%, ERK AVP block 25.1µM*, DNA Pol III inh -2.5% and YjeE inh inactive.
Screening COC(=O)Nc1sc2c(c1C(N)=O)CCCCCC2 returned BRCT inh green -1.1%, BRCT inh red -0.4%, 15-hLO inh 12.6µM*, ERK AVP block -16.9%, DNA Pol III inh -8.2% and YjeE inh inactive.
COC(=O)NC(/C(C(=O)OC)=C(\C)NCc1ccccc1)c1ccc(Cl)cc1 (centres undefined) was read as BRCT inh green -1.7%[15.4 µM], BRCT inh red 0.5%[15.4 µM], 15-hLO inh 7.8%[11.4 µM] and ERK AVP block 15.3%[11.5 µM].
`CN1CCN(c2ncncc2-c2ccoc2)CC1` gave BRCT inh green 0.8%, BRCT inh red -1.5%, 15-hLO inh 31.6µM*, ERK AVP block -13.0%, DNA Pol III inh -6.9% and YjeE inh inactive.
Screening O=C(O)CCc1ccc(-c2ccccc2)n1-c1cccc(O)c1 returned BRCT inh green 17.0%, BRCT inh red -2.4%, 15-hLO inh 10µM*, ERK AVP block inconclusive, DNA Pol III inh 2.0% and YjeE inh inactive.
`COc1ccccc1-n1cnc(N)c1C(C)=O` gave BRCT inh green 2.3%, BRCT inh red 1.5%, 15-hLO inh 0.9%, ERK AVP block 8.4%, DNA Pol III inh 5.0% and YjeE inh inactive.
For COCCOC(=O)c1ccccc1C(=O)OCCOC the results were BRCT inh green -1.4%, BRCT inh red -0.2%, 15-hLO inh -5.5%, ERK AVP block 30.7%, DNA Pol III inh -13.5% and YjeE inh inactive.
For Cn1c(=O)c(-c2ccc(Cl)cc2)nc2cnc(Oc3ccccc3)nc21 the results were BRCT inh green -3.0%, BRCT inh red 0.7%, 15-hLO inh 2.5%, ERK AVP block 6.6%, DNA Pol III inh -2.9% and YjeE inh inactive.
c1ccc(-c2onc3cc4c(cc23)OCCO4)cc1 was read as BRCT inh green -3.0%, BRCT inh red 1.1%, 15-hLO inh 12.6µM*, ERK AVP block inconclusive, DNA Pol III inh -0.3% and YjeE inh inactive.
`O=C(c1ccc2ccccc2c1)N1CCN(c2ccc(O)cc2)CC1` gave BRCT inh green -2.4%, BRCT inh red 0.9%, 15-hLO inh 3.16µM*, ERK AVP block 8.0%, DNA Pol III inh -2.2% and YjeE inh inactive.
COc1ccc2[nH]cc(CCNc3ccnc(-c4c(C)noc4C)n3)c2c1 was read as BRCT inh green -0.9%, BRCT inh red 0.3%, 15-hLO inh -8.3%, ERK AVP block -21.4%, DNA Pol III inh -0.2% and YjeE inh inactive.
OCCN(CCO)c1nc(N2CCCCC2)c2nc(N(CCO)CCO)nc(N3CCCCC3)c2n1 was read as BRCT inh green 39.8µM*, BRCT inh red -3.0%, 15-hLO inh -11.3%, ERK AVP block -12.3%, DNA Pol III inh 31.1% and YjeE inh inactive.
Screening COC(=O)c1c(C)n(-c2ccc(OC)cc2)c2ccc(O)cc12 returned BRCT inh green -1.7%, BRCT inh red -2.2%, 15-hLO inh 7.94µM*, ERK AVP block 25.1µM*, DNA Pol III inh -3.1% and YjeE inh inactive.
Screening O=S(=O)(c1ccccc1)N1CCC2(CCN(Cc3nccs3)CC2)CC1 returned BRCT inh green -0.5%, BRCT inh red -1.6%, 15-hLO inh 2.2%, ERK AVP block inconclusive, DNA Pol III inh -2.7% and YjeE inh inactive.
Cc1c(C(=O)O)c2cc(O)ccc2n1-c1ccccc1 was read as BRCT inh green -3.9%, BRCT inh red 0.6%, 15-hLO inh 1.4%, ERK AVP block 12.4%, DNA Pol III inh -2.8% and YjeE inh inactive.
Screening CN(C)CN1C(=O)S/C(=C2/C(=O)N(CN(C)C)c3ccccc32)C1=O returned BRCT inh green -1.7%[15.4 µM], BRCT inh red 1.1%[15.4 µM], 15-hLO inh 11.3%[11.4 µM], ERK AVP block -9.2%[11.5 µM], DNA Pol III inh -8.9%[11.4 µM] and YjeE inh inactive.
Screening COc1ccc(CN/C(C)=C(/C#N)C(N)=O)cc1OC returned BRCT inh green 2.7%, BRCT inh red -1.2%, 15-hLO inh -6.4%, ERK AVP block -15.3%, DNA Pol III inh -7.0% and YjeE inh inactive.
`C=CC[C@@H]1C=C[C@H](O/N=C(\C)CCN2CCc3nc(CC)c(CC)cc3C2)[C@H](CO)O1` gave BRCT inh green -2.5%[15.4 µM], BRCT inh red -1.2%[15.4 µM], 15-hLO inh 22.1%[11.4 µM] and ERK AVP block 2.0%[11.5 µM].
